Screening data from PubChem BioAssay.
This is a sample that favours compounds with a hit; in the whole collection about 9% have one here.
PLK1 PBD block – inhibitors of human PLK1 polo-box domain binding; P53350; Potency, µM, most hits filed as inhibitors; Plk1 PBD binding of FITC phosphopeptide, fluorescence polarization; 360,000 compounds, 2.8% hits; AID 720504; further: series mostly up to about 57 µM; nearly all actives have a fitted effect of over 65% in size
HP1b chromo inh – HP1-beta chromodomain-methylated histone interaction inhibition; P83916; AlphaScreen HP1-beta / biotin-H3K9me3 peptide binding; Potency, µM (highest dose often 114 µM), usual class: inhibitors; 390,000 compounds, 0.56% hits; AID 540317; further: nearly all actives have a fitted effect of over 70% in size
Target sequence (P83916 whole entry, looked up): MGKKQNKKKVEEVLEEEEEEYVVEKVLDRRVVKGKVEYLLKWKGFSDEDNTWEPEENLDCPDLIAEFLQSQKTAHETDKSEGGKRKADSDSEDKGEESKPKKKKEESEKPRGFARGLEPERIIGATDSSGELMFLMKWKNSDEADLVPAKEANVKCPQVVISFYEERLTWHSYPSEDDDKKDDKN
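AlphaScreen: HP1-beta (50 nM) preformed 30 min with biotin-H3(1-18)K9me3 peptide (50 nM) in PBS pH 7.4, 0.01% Tween-20. Compound added for 30 min at RT, then streptavidin donor/nickel chelate acceptor beads (10 ug/mL) for 30 min.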
12-LOX inh – blocks human arachidonate 12S-lipoxygenase. 580,000 compounds, 1.1% hits. Potency, µM (highest dose often 108 µM), hits mostly inhibitors. purified 12hLO, xylenol orange hydroperoxide absorbance. P18054. AID 1671190
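Purified human 12hLO (150 nM final) in 25 mM Hepes, 0.01% Triton X-100, pH 7.0 was preincubated 15 min at room temperature with compound. Then 40 uM arachidonic acid was added, 30 min. Hydroperoxide was read by Fe-XO absorbance ratio 573/405 nm.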
JMJD2A Tudor – JMJD2A Tudor domain (human) inhibition | 390,000 compounds, 4.4% hits | AlphaScreen JMJD2A-Tudor / H3K4me3 peptide binding | Potency, µM (series often up to 114 µM), actives largely listed as inhibitors | O75164; further: nearly all actives have a fitted effect of over 50% in size
BAZ2B inh – BAZ2B (human) inhibition. Potency, µM (titrated, usually from 114 µM), hits mostly inhibitors. Q9UIF8. AlphaScreen BAZ2B-H3K14Ac peptide displacement. 360,000 compounds, 4.4% hits; further: nearly all actives have a fitted effect of over 60% in size
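Complex of BAZ2B and biotin-H3K14Ac (50 nM apiece) forms over 30 min at RT, then faces library compounds up to 110 uM for another 30 min; AlphaScreen beads added, 20 min dark incubation, luminescence read.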
G9a block – blocks human histone lysine methyltransferase G9a; Q96KQ7; Potency, µM (titrated, usually from 102 µM), hits mostly inhibitors; G9a H3K9 monomethylation, AlphaScreen, 2 h; 350,000 compounds, 8.8% hits; further: nearly all actives have a fitted effect of over 75% in size
Target sequence (Q96KQ7 913-1193 limits assumed): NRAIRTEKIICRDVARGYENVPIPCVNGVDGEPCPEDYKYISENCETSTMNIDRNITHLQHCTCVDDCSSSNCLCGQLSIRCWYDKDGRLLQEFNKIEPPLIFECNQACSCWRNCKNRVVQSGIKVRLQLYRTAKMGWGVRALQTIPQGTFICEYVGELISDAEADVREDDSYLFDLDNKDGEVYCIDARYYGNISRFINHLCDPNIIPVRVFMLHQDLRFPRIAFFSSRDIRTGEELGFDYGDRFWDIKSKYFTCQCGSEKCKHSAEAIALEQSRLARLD
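Chemiluminescent proximity detection of H3K9 monomethylation, read after 10 min bead incubation in the dark. Reaction: 20 nM G9a, 500 nM biotin-H3K9 peptide, 20 uM SAM cofactor, 2 h, room temperature, following 15 min enzyme-compound preincubation.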
Numbers stand for hits; – = inactive; ? = inconclusive; · = not tested or not shown; [ ] = remark or other dose. The call rests on the fitted dose curve; in most records, active means well fitted curve in the direction sought with a large enough effect; inconclusive means small, poorly fitted or top-dose-only effect, or another doubt; inactive means no such curve, though single readings can be large; an effect the other way counts as inactive or inconclusive.

SMILES	PLK1 PBD block	HP1b chromo inh	12-LOX inh	JMJD2A Tudor	BAZ2B inh	G9a block
COc1ccc(OCCn2cncn2)cc1	–	–	–	7.94µM	56.2µM	22.4µM
CCCCCNC(=O)C(C#N)c1nc2ccccc2nc1OCC (configuration not stated)	·	·	–	·	·	·
CCOc1cc(/C=C/c2nc3cc(C)c(C)cc3s2)ccc1OCC(=O)N1CCOCC1	–	–	–	–	–	13µM
CCn1c(CNC(=O)c2ccc(Cl)cc2)nnc1SCC(=O)NC1=NCCS1	–	–	–	–	–	?
CC(=O)Nc1ccc(NC(=O)C/C(C)=N/NC(=O)C(=O)Nc2ccc(C)c(Cl)c2)cc1	–	–	–	–	–	56µM
O=C(O)C(Cc1ccccc1)N1C(=O)/C(=C/c2cccs2)SC1=S (configuration not stated)	?	–	?	?	?	22µM
Cc1cccc(NC(=O)N2CCC(c3cc(-c4cccc(C)c4)n[nH]3)CC2)c1	·	·	–	·	·	·
Cc1cc(C)c(OCC(O)CNC(C)(C)C)c(C)c1 (configuration not stated)	24µM	–	–	–	–	–
CCCCn1c(N)c(N(CCOC)C(=O)c2cc3c(s2)CCC3)c(=O)[nH]c1=O	–	–	–	–	–	18µM
COc1ccc(NC(=O)C2CCN(C(=O)[C@@H]3Cc4ccccc4CN3)CC2)cc1	–	–	–	–	?	?
COc1ccc(/C=C2\COc3ccccc3C2=O)c(OC)c1	–	–	–	–	–	–
Cc1ccc(NC(=O)N2CC3CCCN3c3ccccc32)cc1C (configuration not stated)	·	?	–	50.1µM	25.1µM	10µM
O=[N+]([O-])c1ccc(/C=N/n2c(-c3cccnc3)n[nH]c2=S)cc1	–	–	–	8.9µM	–	–
COc1ccc(C(=O)/C(=C/c2ccccn2)c2nc3ccccc3o2)cc1	·	·	–	·	·	·
CCOC(=O)c1ccc(NC(=O)c2n[nH]c(=O)c3ccccc23)cc1	–	–	–	–	–	·
Cc1ccc(C(=O)CSc2nc(-c3ccccc3)ccc2C#N)cc1	–	–	–	–	–	?
COCCNC(=S)N(CCc1c(C)[nH]c2ccc(F)cc12)Cc1ccco1	–	–	–	–	71µM	?
CCN(CC)S(=O)(=O)c1ccc2nc(CCl)[nH]c2c1	?	–	–	–	–	50µM
COc1cc(S(=O)(=O)N2CCOCC2)ccc1F	–	–	?	–	·	–
CNCc1cc(C)n(-c2cc(S(=O)(=O)N3CCOCC3)ccc2N2CCCC2)c1C	–	·	?	·	·	·
COc1ccc(C(=O)NCC(c2ccc3c(c2)OCO3)N2CCN(c3ccc(OC)cc3)CC2)cc1 (configuration not stated)	–	–	–	?	?	6.3µM
NCCNC(=O)c1ccc(Cl)cc1	·	·	·	·	·	–[12.7 µM]
COc1ccccc1NC(=S)NC(=O)C(C)(C)C	–	–	?	–	–	39.8µM
COc1ccccc1N1C(=O)CC(Nc2ccc(N3CCOCC3)cc2)C1=O (configuration not stated)	–	?	–	?	?	?
O=C(Nc1ccc2ncnc(N3CCCCC3)c2c1)c1ccc(F)cc1	·	·	–	·	·	·
SMILES	PLK1 PBD block	HP1b chromo inh	12-LOX inh	JMJD2A Tudor	BAZ2B inh	G9a block
Cc1oncc1C(=O)NC(C)C	–	–	–	–	–	44.7µM
COc1cc(C(=O)OCC(=O)c2ccccc2)cc2c1OCCO2	–	–	–	–	–	–[12.7 µM]
CC1CCC(COC(=O)C[N+]2(C)CCCCC2)C(C)C1 (configuration not stated)	·	·	22.4µM	·	·	·
O=c1cc(-c2ccccc2Cl)oc2ccc(Cl)cc12	·	·	–	·	·	·
CCN1CCN(C(=S)Nc2ccc(Cl)cc2)CC1	–	–	–	–	–	–
COc1cccc(CC(=O)NCc2nnc3c(-c4nc(C)no4)cccn23)c1	·	·	–	·	·	·
CN(C)N1C(=O)/C(=C/c2ccco2)SC1=Nc1ccccc1	–	–	–	–	·	·
Cc1ccc(S(=O)(=O)Nc2ccc3c(c2)C(=O)N([C@H](C)CO)C[C@H](C)[C@H](CN(C)C(=O)Nc2cccc4ccccc24)OCCCC[C@@H](C)O3)cc1	–	·	?	·	·	·
Cc1cc(F)ccc1NS(=O)(=O)c1cccc2nsnc12	–	–	–	–	–	–
COc1ccc(NC(=O)[C@@H]2CCCN2S(=O)(=O)c2ccc(Cl)cc2)cc1	–	–	–	–	·	·
Cc1ccc(OCC(O)Cn2c3ccccc3c3ccccc32)cc1 (configuration not stated)	–	–	–	–	–	–
N#CC(c1nc2ccccc2nc1N1CCCC1)S(=O)(=O)c1cccs1 (configuration not stated)	?	–	?	?	–	13µM
CC1(C)CC(=O)C(C(C2=C(O)CC(C)(C)CC2=O)c2cccc(O)c2)C(=O)C1 (configuration not stated)	?	–	–	–	–	?
O=c1c2ccccc2sn1-c1ccc(Cl)c(S(=O)(=O)N2CCOCC2)c1	·	?	·	14µM	·	·
O=S(=O)(NC[C@H]1O[C@@H](CO)[C@@H](O)[C@H]1N1CCN(c2ccccn2)CC1)c1ccc(Cl)cc1	·	·	17.8µM	·	·	·
C=CCNCCCCOc1ccc(Br)cc1C	–	?	–	2.5µM	79µM	2.5µM
Nn1c(SCC(=O)Nc2nccs2)nnc1C1CC1	?	–	·	–	–	40µM
O=C(/C=C/c1cccc(Cl)c1)c1ccc([N+](=O)[O-])o1	6.7µM	–	?	?	10µM	?
CC(C)Oc1ccc(Cn2c(-c3ccco3)n[nH]c2=S)cc1	–	–	?	40µM	–	0.71µM
CN(C)c1cccc(C(=O)Nc2ccc3nc4n(c(=O)c3c2)CCCCC4)c1	–	–	–	?	?	44.7µM
[O-]c1n[n+](-c2ccc(Cl)cc2)cc2ccccc12	3.4µM	–	–	14µM	–	35µM
O=S(=O)(NCCc1cn(S(=O)(=O)c2ccccc2)c2ccccc12)c1ccccc1	·	–	·	50.1µM	·	·
